We go through 14 molecules from PubChem BioAssay (NCATS).

Values without a mark were called inactive. Inconclusive results are not listed. The source made the active and inactive calls. Unless noted, calls come from the whole dose curve; as a rule, active = well fitted curve in the direction sought with a large enough effect; inconclusive = small, poorly fitted or top-dose-only effect, or another doubt; inactive = no such curve, though single readings can be large; an effect the other way counts as inactive or inconclusive.

Assay [1] can be described thus: Cellular Toxicity (caspase-3) Hek293 (AID 664).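 Note: cells exposed to compound for 16 h at 37 °C before readout.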 A digest of the protocol: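 Concentration-response qHTS: caspase 3/7 activation measured by luminescent aminoluciferin substrate cleavage after 16 h compound exposure of Hek 293 cells. AC50 from Hill equation, with DMSO as basal and 100 uM tamoxifen as 100%.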
Assay [2] can be described thus: Cellular Toxicity (caspase-3) N2a (AID 665).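 Note: compound exposure lasted 16 h at 37 °C before readout.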 A digest of the protocol:
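Caspase-3/7 activation measured as luminescence from Caspase-Glo reagent (1 h, room temperature) after 16 h compound exposure of mouse N2a cells. AC50 values from Hill-equation concentration-response, scaled between DMSO and 10 uM staurosporine.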

The nature of assay [3]: Cellular Toxicity (caspase-3) NIH 3T3 (AID 666).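 Note: caspase signal read after 16 h compound exposure; 0% = DMSO basal and 100% = 100 µM tamoxifen stimulation.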 A digest of the protocol: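 Caspase-Glo 3/7 luminescence reported caspase activation in 1000 NIH 3T3 cells/well after 16 h compound exposure at 37 C. DMSO set basal and 100 uM tamoxifen set 100% stimulation; concentration-response modeled with the Hill equation for AC50.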
Assay [4] is described as follows: Cellular Toxicity (caspase-3) Renal Proximal Tubule (AID 667).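 Note: cells exposed to compound for 16 hours at 37 °C before detection; 0% = DMSO basal and 100% = 10 µM staurosporine.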 A digest of the protocol: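 In qHTS format, rat primary proximal tubule cells seeded at 1000 per well are exposed to compounds for 16 hours at 37 °C. An increase in Caspase-Glo 3/7 luminescence indicates caspase activation.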
In assay [5] the target is Cytochrome P450 3A4 (Homo sapiens) (UniProt P08684). Briefly: qHTS Assay for Inhibitors and Substrates of Cytochrome P450 3A4 (AID 884). Note: nearly all actives have a fitted effect of over 50% in size. Note: potency is the fitted concentration of half-maximal effect. A digest of the protocol: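 Luminescent readout of luciferin produced by CYP3A4 (20 nM) dealkylation of Luciferin-PPXE, 25 uM (its KM). NADPH-driven reaction ran 60 min at RT after 10 min compound preincubation; data scaled to 57 uM ketoconazole as 100% inhibition.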
Sequence of Cytochrome P450 3A4 (Homo sapiens) (P08684 whole entry, looked up): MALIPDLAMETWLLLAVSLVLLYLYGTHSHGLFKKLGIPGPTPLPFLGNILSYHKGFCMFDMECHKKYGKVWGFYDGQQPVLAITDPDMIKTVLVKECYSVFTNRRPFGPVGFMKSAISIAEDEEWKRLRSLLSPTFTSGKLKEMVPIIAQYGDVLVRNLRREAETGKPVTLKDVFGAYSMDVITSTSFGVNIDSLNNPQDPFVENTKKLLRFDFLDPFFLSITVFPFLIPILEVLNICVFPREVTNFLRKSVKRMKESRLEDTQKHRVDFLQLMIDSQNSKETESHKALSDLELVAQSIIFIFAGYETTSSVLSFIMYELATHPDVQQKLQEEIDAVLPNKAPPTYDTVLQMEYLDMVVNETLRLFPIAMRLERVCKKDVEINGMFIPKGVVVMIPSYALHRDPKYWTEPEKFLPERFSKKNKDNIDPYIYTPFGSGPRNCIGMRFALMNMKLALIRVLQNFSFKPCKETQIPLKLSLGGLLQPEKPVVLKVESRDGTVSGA

The nature of assay [6]: Cell Viability - LYMP2-001 (AID 921).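 Note: cells exposed to compound for 24 h at 37 °C; nearly all actives have a fitted effect of over 70% in size.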 Note: potency is the fitted concentration of half-maximal effect. In a few lines: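 qHTS, 1536-well; lymphoblastoid cells, 24 hr compound, 37 C; ATP by CellTiter-Glo, 30 min RT; luminescence; Hill-fit AC50.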
Assay [7] can be described thus: MultiTox-Fluor Cytotoxicity Assay - LYMP1-001 - Dead Cells (AID 946). Note: potency is the fitted concentration of half-maximal effect. A digest of the protocol: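 AC50 from Hill fit of concentration-response; data normalized to DMSO (basal) and 15 uM tetraoctylammonium bromide (100%). LYMP1-001 lymphoblastoid cells, 2500/well, 16 hr compound at 37 C; dead-cell protease fluorescence, Ex/Em 485/520.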
In assay [8] the target is Guanine nucleotide-binding protein G(i) subunit alpha-1 (Homo sapiens) (UniProt P63096). Briefly: qHTS Assay for Inhibitors of RGS12 GoLoco Motif Activity (Green Fluorophore) (AID 879).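 Note: 0% = labeled peptide with Gαi1 and full inhibition = labeled peptide alone without protein; negative values mean loss of peptide binding seen as reduced polarization.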 A digest of the protocol: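 A drop in FITC polarization marked displacement of the FITC-tagged RGS12 GoLoco peptide (10 nM) from Gαi1 (50 nM). Compounds were incubated 10 min at room temperature in Tris pH 7.5 buffer containing 150 mM NaCl, 0.1 mM GDP and 0.05% NP40; unlabeled peptide titration served as control.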
Sequence of Guanine nucleotide-binding protein G(i) subunit alpha-1 (Homo sapiens) (P63096 whole entry, looked up): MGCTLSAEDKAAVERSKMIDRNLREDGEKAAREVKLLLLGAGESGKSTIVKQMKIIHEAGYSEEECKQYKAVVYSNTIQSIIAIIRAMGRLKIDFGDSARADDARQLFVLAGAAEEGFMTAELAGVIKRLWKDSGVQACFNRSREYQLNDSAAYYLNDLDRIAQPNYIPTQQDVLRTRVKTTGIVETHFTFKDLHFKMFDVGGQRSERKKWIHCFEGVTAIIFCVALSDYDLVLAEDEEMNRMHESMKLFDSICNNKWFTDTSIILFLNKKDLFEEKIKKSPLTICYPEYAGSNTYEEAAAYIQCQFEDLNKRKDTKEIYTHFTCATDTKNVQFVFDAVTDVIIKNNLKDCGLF

Assay [9] addresses Cytochrome P450 2C9 (Homo sapiens) (UniProt P11712). The experiment in a line: qHTS Assay for Inhibitors and Substrates of Cytochrome P450 2C9 (AID 883). Note: nearly all actives have a fitted effect of over 60% in size. Note: potency is the fitted concentration of half-maximal effect. A digest of the protocol: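 CYP2C9 deoxyluciferin hydroxylation, 37C, 60 min with NADPH regeneration; 10nM enzyme, 100uM Luciferin-H (KM). Glo detection reagent stopped reaction; luminescence normalized to sulphaphenazole (57uM) full inhibition.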

The target of assay [10] is Cytochrome P450 3A4 (Homo sapiens) (UniProt P08684). The experiment in a line: qHTS Assay for Activators of Cytochrome P450 3A4 (AID 885). Note: nearly all actives have a fitted effect of over 65% in size. Note: potency is the fitted concentration of half-maximal effect. A digest of the protocol: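 CYP3A4 activity: Luciferin-PPXE O-dealkylation, 25uM substrate, 200mM KPO4, RT throughout. Read-out is luciferase luminescence; higher values reflect activation.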
A short description of assay [11]: qHTS Assay for Identification of Small Molecule Antagonists for NFkB Signaling Pathway (AID 895; active = well fitted inhibition curve with a large enough effect in the signal ratio, with a control signal flat, not every such curve was filed as active; the % refers to the signal ratio; note: % is set by controls: 0 for no effect and ±100 for the full control effect). A digest of the protocol:
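NFkB-bla ME-180 cervical carcinoma cells with beta-lactamase reporter under NFkB response element; compounds added, then TNF alpha at 10 pM final (EC50), 5 h at 37 C. LiveBLAzer substrate 2 h, room temperature; emission 460/530 nm at 405 nm excitation.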

A short description of assay [12]: Confirmation and Secondary Assay for Modulators of Hemoglobin Beta Chain Splicing at IVS2 654 locus (AID 910).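 Note: per-well total GFP intensity by laser scanning cytometry after 2-day treatment; % of control where 0% means no effect.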 In a few lines:
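HeLa cells stably carrying EGFP interrupted by mutant beta-globin IVS2-654 intron (CMV-driven) were treated with compound for 2 days at 37C; corrected splicing was scored as total peak GFP intensity per well (488 nm excitation, 500-520 nm emission).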

The nature of assay [13]: qHTS Assay for Identification of Small Molecule Agonists for Thrombopoietin (TPO) Signaling Pathway (AID 917). Note: % is set by controls: 0 for no effect and ±100 for the full control effect. In a few lines: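 Quantitative HTS for pathway activators: compounds were pin-transferred onto IL-3-starved Ba/F3 cells expressing human TPO receptor, TPO was added at its EC50 (26 pM final), and after 24 hrs at 37 C reporter luciferase was measured.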
Assay [14] can be described thus: Confirmation and Secondary Assay for Modulators of Hemoglobin Beta Chain Splicing at IVS2 705 locus (AID 930).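 Note: HeLa cells stably expressing the EGFP-705 splicing reporter; series mostly up to about 46 µM; % of control where 0% means no effect.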 A digest of the protocol:
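HeLa cells stably carrying EGFP interrupted by mutant beta-globin IVS2-705 intron (CMV-driven) were seeded at 500 cells/well, treated next day with compound for 2 days at 37C; corrected splicing restores EGFP, read as total peak GFP intensity per well.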

The target of assay [15] is Muscarinic acetylcholine receptor M1 (Rattus norvegicus) (UniProt P08482). Briefly: qHTS Assay for Antagonists of Acetylcholine Muscarinic M1 Receptor: Kinetic Measurement of Intracellular Calcium Response (AID 943).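 Note: Fluo-4 calcium signal as peak divided by basal fluorescence over 4 min; series mostly up to about 35 µM; nearly all actives have a fitted effect of over 75% in size.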 In a few lines: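 Antagonism measured as reduction of carbachol-evoked (EC80, 100 nM final) calcium flux in rat M1-CHO cells after 10 min compound exposure. Fluo-4 signal read kinetically; ratio of maximal to basal fluorescence.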
Sequence of Muscarinic acetylcholine receptor M1 (Rattus norvegicus) (P08482 whole entry, looked up): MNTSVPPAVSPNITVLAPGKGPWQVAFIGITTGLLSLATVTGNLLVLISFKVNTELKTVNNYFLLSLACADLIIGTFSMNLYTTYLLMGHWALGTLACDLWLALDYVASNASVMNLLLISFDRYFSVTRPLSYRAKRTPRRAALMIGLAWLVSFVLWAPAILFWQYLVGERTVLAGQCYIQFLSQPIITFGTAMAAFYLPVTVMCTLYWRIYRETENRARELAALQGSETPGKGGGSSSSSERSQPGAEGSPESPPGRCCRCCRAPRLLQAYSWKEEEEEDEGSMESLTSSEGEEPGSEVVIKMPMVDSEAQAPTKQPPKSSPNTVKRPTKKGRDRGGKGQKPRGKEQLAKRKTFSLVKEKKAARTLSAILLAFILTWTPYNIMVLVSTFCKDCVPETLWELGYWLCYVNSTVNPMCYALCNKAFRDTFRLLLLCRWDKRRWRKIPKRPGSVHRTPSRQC

Assay [16] deals with Pyruvate kinase (Leishmania mexicana) (UniProt Q27686). The experiment in a line: qHTS Validation Assay for Inhibitors of Leishmania Mexicana Pyruvate Kinase (AID 945).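 Note: 0% = DMSO only neutral control wells.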 In a few lines:
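LmPYK E451W 0.2 nM; 0.5 mM PEP, 0.1 mM ADP, 7 mM MgCl2, 50 mM KCl, imidazole pH 7.2, 0.01% Tween 20, 0.05% BSA; 1 h RT; PKLight luminescence; DMSO-normalized.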

Assay [17] concerns the target Cytochrome P450 2D6 (Homo sapiens) (UniProt P10635). The experiment in a line: qHTS Assay for Inhibitors and Substrates of Cytochrome P450 2D6 (AID 891).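 Note: luciferin methyl ether substrate demethylated by CYP2D6 with NADPH regeneration; % is set by controls: 0 for no effect and ±100 for the full control effect; nearly all actives have a fitted effect of over 60% in size.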 In a few lines: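 Luminescent read-out of luciferin formed by 5 nM human CYP2D6 demethylating 30 uM Luciferin-ME EGE (Km level) over 60 min at room temperature after NADPH regeneration addition. Data normalized to full inhibition by 1.43 uM quinidine.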

Assay [18] concerns the target Cytochrome P450 2C19 (Homo sapiens) (UniProt P33261). Briefly: qHTS Assay for Inhibitors and Substrates of Cytochrome P450 2C19 (AID 899). Note: nearly all actives have a fitted effect of over 60% in size. Note: potency is the fitted concentration of half-maximal effect. A digest of the protocol: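 In 50mM KPO4, the reaction held 5nM enzyme and KM-level (10uM) Luciferin-H EGE; it ran 60 min at 37C after NADPH regeneration and a 10 min compound preincubation. Luminescence values were scaled to 57uM ketoconazole as complete inhibition.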

Assay [19] addresses Muscarinic acetylcholine receptor M1 (Rattus norvegicus) (UniProt P08482). The experiment in a line: qHTS Assay for Antagonists of Acetylcholine Muscarinic M1 Receptor: Measurement of IP-One Response (AID 944). Note: nearly all actives have a fitted effect of over 75% in size. In a few lines:
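IP1 accumulation measured via TR-FRET between d2-IP1 and Eu-cryptate anti-IP1 antibody after carbachol (200 nM, EC80) stimulation for 30 min; rat M1-transfected CHO cells received compound 10 min before agonist.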

Assay [20] can be described thus: qHTS Assay for Identification of Small Molecule Agonists for Hypoxia Response Element Signaling Pathway (AID 914; active = well fitted activation curve with a large enough effect in the signal ratio, with a control signal flat, not every such curve was filed as active; the % refers to the signal ratio; note: % of control where 0% means no effect). To be noted: ME-180 HRE-bla reporter, beta-lactamase ratio, CoCl2, 17 h; hits give high values. In a few lines: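 ME-180 cells carrying an HRE-driven beta-lactamase reporter were treated with compounds in a titration series plus an EC50 level of CoCl2 for 17 h at 37 degrees Celsius; CCF4 readout as the 460nm/530nm ratio gave AC50 values.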

Sequence of Cytochrome P450 2C9 (Homo sapiens) (P11712 whole entry, looked up): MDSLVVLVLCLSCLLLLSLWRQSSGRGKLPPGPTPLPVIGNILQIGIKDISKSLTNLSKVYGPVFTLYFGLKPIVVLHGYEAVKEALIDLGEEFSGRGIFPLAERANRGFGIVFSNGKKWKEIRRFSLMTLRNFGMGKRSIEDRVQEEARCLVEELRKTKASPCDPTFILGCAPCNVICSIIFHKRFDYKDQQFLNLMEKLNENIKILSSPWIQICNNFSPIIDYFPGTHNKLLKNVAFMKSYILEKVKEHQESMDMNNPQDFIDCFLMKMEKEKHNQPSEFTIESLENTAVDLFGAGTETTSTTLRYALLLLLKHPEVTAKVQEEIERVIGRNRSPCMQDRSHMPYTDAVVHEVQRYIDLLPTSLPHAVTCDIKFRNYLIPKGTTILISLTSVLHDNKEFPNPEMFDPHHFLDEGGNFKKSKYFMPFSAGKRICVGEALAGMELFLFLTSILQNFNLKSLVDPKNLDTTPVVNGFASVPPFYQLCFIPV
Sequence of Pyruvate kinase (Leishmania mexicana) (Q27686 2-499 E452W): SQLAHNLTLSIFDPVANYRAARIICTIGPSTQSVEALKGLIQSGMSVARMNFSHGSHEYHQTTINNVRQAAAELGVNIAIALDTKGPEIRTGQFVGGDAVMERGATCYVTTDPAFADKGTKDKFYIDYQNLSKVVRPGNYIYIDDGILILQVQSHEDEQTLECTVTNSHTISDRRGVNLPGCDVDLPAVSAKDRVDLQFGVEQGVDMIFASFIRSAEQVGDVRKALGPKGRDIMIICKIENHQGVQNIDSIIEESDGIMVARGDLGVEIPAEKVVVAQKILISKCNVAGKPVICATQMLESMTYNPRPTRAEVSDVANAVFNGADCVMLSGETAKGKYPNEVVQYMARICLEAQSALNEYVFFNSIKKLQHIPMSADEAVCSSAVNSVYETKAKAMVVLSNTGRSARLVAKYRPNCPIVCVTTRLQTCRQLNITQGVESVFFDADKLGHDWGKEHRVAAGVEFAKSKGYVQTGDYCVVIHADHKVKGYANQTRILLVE
Sequence of Cytochrome P450 2C19 (Homo sapiens) (P33261 whole entry, looked up): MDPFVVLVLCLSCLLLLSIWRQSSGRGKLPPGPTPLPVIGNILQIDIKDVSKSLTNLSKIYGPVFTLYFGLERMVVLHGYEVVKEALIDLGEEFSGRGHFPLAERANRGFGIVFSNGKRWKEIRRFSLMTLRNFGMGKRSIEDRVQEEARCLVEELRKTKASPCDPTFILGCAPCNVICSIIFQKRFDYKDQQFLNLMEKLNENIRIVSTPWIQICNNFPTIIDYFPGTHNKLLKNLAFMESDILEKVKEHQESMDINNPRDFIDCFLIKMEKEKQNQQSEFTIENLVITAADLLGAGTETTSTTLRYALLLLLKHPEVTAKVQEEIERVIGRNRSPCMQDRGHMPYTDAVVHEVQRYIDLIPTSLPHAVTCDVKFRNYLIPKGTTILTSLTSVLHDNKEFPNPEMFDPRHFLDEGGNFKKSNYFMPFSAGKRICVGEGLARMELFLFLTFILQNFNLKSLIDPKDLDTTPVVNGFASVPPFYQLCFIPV
Sequence of Cytochrome P450 2D6 (Homo sapiens) (P10635 whole entry, looked up): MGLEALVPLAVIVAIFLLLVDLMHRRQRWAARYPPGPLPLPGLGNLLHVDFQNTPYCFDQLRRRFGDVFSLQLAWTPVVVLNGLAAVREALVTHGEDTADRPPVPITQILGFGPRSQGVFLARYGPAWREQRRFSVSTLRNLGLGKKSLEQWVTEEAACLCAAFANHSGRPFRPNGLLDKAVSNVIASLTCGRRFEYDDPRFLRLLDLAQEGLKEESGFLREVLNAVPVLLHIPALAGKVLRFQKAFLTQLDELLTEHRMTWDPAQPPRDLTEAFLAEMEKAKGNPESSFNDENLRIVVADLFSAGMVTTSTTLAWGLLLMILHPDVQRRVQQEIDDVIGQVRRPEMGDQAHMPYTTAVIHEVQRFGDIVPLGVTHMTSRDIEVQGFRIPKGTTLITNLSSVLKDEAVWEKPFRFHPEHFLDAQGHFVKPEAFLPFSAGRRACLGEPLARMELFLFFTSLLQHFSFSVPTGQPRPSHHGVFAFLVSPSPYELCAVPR

Turning to `CNC(=O)Oc1cccc2ccccc12`, the outcome in assay [1], in assay [2], in assay [3] and in [4] was inactive. For the same molecule, the Potency entry in assay [5], in assay [6] and in assay [7] was “inactive” in each case.

Turning to `CCCCCCCCC(=O)NCc1ccc(O)c(OC)c1`, the outcome in assay [8], in [11], in [12], in assay [13], in [14] and in assay [16] was inactive. For the same molecule, in [9], the Potency is 3.16 µM (active). The Potency entry in [10] and in [15] was “inactive” throughout.

As to `CCC(=O)O[C@H]1CC[C@H]2[C@@H]3CCC4=CC(=O)CC[C@]4(C)[C@H]3CC[C@]12C`, in [5], the Potency result is “inactive”.

As to `O=C(O)c1nn(Cc2ccc(Cl)cc2Cl)c2ccccc12`, the molecule was classed as inactive in [8], in [13] and in [16]. Also, the Potency entry in assay [17], in assay [18], in assay [15] and in assay [19] was “inactive” in each case.

On to `COP(=O)(OC)OC=C(Cl)Cl`, for which the outcome in assay [1], in assay [2], in [3] and in assay [4] was inactive. The Potency result in [6] and in assay [7] was “inactive” each time.

With `CC[n+]1c(-c2ccccc2)c2cc(N)ccc2c2ccc(N)cc21`, the outcome in assay [1], in assay [2], in assay [4], in assay [12] and in assay [14] was inactive. Besides, the Potency result in assay [10] was “inactive”. Besides, the Potency in [6] was 7.94 µM (active); in assay [7] it was 39.8 µM (active).

In the case of `NC(=O)CN1CCCC1=O`, the result in assay [8], in assay [12], in assay [13], in [14] and in assay [16] was inactive. The Potency entry in [5] was “inactive”.

As for `Oc1c(Br)cc(Br)cc1Br`, the molecule was called inactive in assay [1], in [2], in assay [3] and in assay [4]. For the same molecule, the Potency result in assay [5], in [6] and in [7] was “inactive” each time. Besides, the Potency in assay [10] is 15.8 µM (active).

Consider `COc1ccc(C(=O)N2CCCC2=O)cc1`, for which the molecule was called inactive in [8], in assay [12], in assay [13], in assay [14] and in [16].

Consider `CCCCCCCCCCCC[N+](C)(C)CCOc1ccccc1`, for which the result in assay [1], in assay [2] and in assay [4] was inactive. The Potency in assay [6] is 31.6 µM (active).

As to `c1ccc2nc(N3CCNCC3)ccc2c1`, the molecule was classed as inactive in assay [8], in assay [12], in [13], in assay [14] and in assay [16]. For the same molecule, the Potency result in [9] and in assay [10] was “inactive” throughout. Besides, the activation in assay [20] is -4.77%.

On to `Oc1ccc2[nH]cc(CCCCN3CC=C(c4ccccc4)CC3)c2c1`, for which the Potency entry in [5] was “inactive”. The Potency in [10] was 3.98 µM (active).

With `Oc1ccc(Cl)cc1Sc1cc(Cl)ccc1O`, the values for the Potency in [9] and in assay [18] were 0.398 µM (active) and 0.0794 µM (active), respectively.

For the molecule `CN(C)C(=S)SSC(=S)N(C)C`, the outcome in assay [1], in assay [2], in [3], in [4], in [12] and in [14] was inactive. Also, the Potency was 15.8 µM (active) in assay [5], 0.158 µM (active) in [6] and 0.794 µM (active) in assay [7]. For the same molecule, the Potency entry in assay [10] was “inactive”.
